Rab9 promoter act = Rab9 promoter activation; Huh7 Rab9 promoter-luciferase reporter, luminescence, 24 h; Potency, µM (highest dose often 9.22 µM), hits mostly activators; actives 2.8% (n = 320,000); also: nearly all actives have a fitted effect of over 60% in size
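Cell-based reporter: Huh7 stable for Rab9 promoter-driven luciferase, plated in reduced-serum medium with 10% FBS at 1500 cells/well, compound-treated 24 h at 37 °C, luminescence read after 10 min reagent.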
FLuc counter = inhibits or activates purified firefly luciferase, miR-21 counter-screen; AID 588342; actives 6.9% (n = 360,000); purified FLuc, Km substrates, luminescence inhibition; Potency, µM (highest dose often 57.5 µM), actives largely listed as inhibitors; P08659; also: nearly all actives have a fitted effect of over 55% in size
Target sequence (P08659 whole entry, looked up): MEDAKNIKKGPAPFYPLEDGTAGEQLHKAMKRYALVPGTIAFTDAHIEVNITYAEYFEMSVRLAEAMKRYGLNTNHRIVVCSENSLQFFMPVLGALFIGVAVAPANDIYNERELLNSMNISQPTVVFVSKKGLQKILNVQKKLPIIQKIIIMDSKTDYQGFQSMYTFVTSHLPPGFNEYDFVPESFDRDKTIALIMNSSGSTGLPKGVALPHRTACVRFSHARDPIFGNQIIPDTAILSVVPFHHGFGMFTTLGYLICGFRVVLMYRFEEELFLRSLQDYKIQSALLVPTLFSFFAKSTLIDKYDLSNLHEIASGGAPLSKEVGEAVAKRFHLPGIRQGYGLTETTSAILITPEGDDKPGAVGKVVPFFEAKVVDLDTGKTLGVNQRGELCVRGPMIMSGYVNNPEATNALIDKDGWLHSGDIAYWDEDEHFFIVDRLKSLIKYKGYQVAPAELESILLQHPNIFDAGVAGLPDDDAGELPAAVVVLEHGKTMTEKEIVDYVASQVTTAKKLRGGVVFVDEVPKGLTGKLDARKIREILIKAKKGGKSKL
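Purified P. pyralis luciferase, 10 nM final, with Km-level 10 uM D-luciferin and 10 uM ATP in 50 mM Tris acetate pH 7.5, 10 mM Mg acetate, 0.01% Tween-20, 0.05% BSA; 6-point qHTS titration about 60 µM downward; luminescence read.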
ELG1 genotoxic = inducers of genotoxicity in HEK293T ELG1-luciferase cells. HEK293T ELG1-luciferase reporter, luminescence, 16 h. Potency, µM (titrated, usually from 46 µM), most hits filed as activators. actives 1.3% (n = 330,000); also: nearly all actives have a fitted effect of over 60% in size
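DMSO vehicle served as control against compound-treated ELG1-luciferase HEK293T cells; exposure lasted 16 hr at 37 °C and 5% CO2, followed by ONE-Glo luminescence detection after 30 min.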
NPC1 promoter act = activators of NPC1 promoter; Huh7 NPC1 promoter luciferase reporter, 24 h; Potency, µM (series often up to 9.22 µM), usual class: activators; actives 2.4% (n = 320,000); also: nearly all actives have a fitted effect of over 60% in size
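Quantitative HTS used a cell-based reporter: Huh7 cells stably bearing the NPC1 promoter upstream of luciferase were treated with compounds for 24 h, and promoter activation was read as luminescence.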
p53 reactivation = mutant p53 re-activation in reporter cells. H1299 p53-A138V BP100-luciferase reporter, luminescence, 24 h. Potency, µM (top dose mostly 92.2 µM), hits mostly activators. actives 0.063% (n = 320,000). AID 504706; also: nearly all actives have a fitted effect of over 45% in size
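p53-null H1299 cells stably carrying temperature-sensitive p53-A138V and a BP100-luciferase reporter were pinned with compounds (4-point, 1:5 series) and held 24 hrs at 37 deg C. Luminescence was read 10 min after detection reagent.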
SMN2 splice up = increases expression of the SMN2 splice variant | Potency, µM (highest dose often 46.1 µM), actives largely listed as activators | HEK293 SMN2-luciferase splicing reporter, luminescence, 30-36 h | actives 2.8% (n = 210,000); also: nearly all actives have a fitted effect of over 55% in size
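HEK293 cells carry an SMN2 […]–luciferase reporter in which exon 7 inclusion puts luciferase in frame. Cells were plated 10-12 h before compound addition, then incubated 30-36 h at 37C. ONE-Glo luminescence was read; sodium butyrate at 4.5 mM final served as control.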
A number is an active result; 0 = inactive; ? = inconclusive; - = no result given; [ ] = dose if it differs, or a comment. Shown are actives, neighbours in structure and some others; about 7.3% of the full set was active somewhere. Calls follow the shape of the dose curve; as a rule, active = well fitted curve in the direction sought with a large enough effect; inconclusive = small, poorly fitted or top-dose-only effect, or another doubt; inactive = no such curve, though single readings can be large; an effect the other way counts as inactive or inconclusive.

SMILES	Rab9 promoter act	FLuc counter	ELG1 genotoxic	NPC1 promoter act	p53 reactivation	SMN2 splice up
COc1ccccc1/C=C/C=N/NC(=O)c1cc(-c2ccc(C)o2)[nH]n1	0	15µM	0	0	0	-
O=C(Nc1ccccc1)Nc1nnc(-c2ccccc2)o1	0	?	0	0	0	0
CC(C)(O)c1cc(=O)sc2nc3ccccc3n12	0.56µM	9.5µM	?	3.5µM	?	14µM
C/C(=N/Nc1nc(-c2ccccc2)cc(-c2ccc(F)cc2)n1)c1cccc(N)c1	0	9.5µM	0	0	?	0
O=C(COC(=O)CNC(=O)C1CCCCC1)Nc1ccc2ccccc2c1	0	0	0	0	0	0
COCCNC(=S)N/N=C/c1ccc2c(c1)OCCO2	0	?	0	0	0	0
N/C(=N\OC(=O)c1ccc(Cl)cc1)c1ccccn1	1.4µM	0.076µM	?	0.56µM	?	7.1µM
CCOC(=O)c1ccoc1CSCc1ccc(C(=O)OC)o1	0	0	21µM	0	0	0
CCOc1ccc(OCC)c(NS(=O)(=O)c2c(C(=O)N3CCCCCC3)c(C)n(C)c2C)c1	-	0	-	-	-	-
Cc1cc(NC(=O)NC(=O)c2ccccc2F)no1	3.5µM	?	?	?	0	-
O=C(N/N=C/c1ccc(OCc2ccccc2)cc1)c1ccco1	2.8µM	?	0	?	0	-
O=C(COc1ccccc1-c1ccccc1)N/N=C/c1ccccn1	0	0	0	0	0	-
Cc1ccc(SCC(=O)O/N=C(\N)c2cccnc2)cc1	0	0	?	0	0	-
C/C(=N\O)c1cccc[n+]1Cc1ccccc1	-	-	-	-	-	0[9.22 µM]
COC(=O)c1sc(-c2ccccc2)cc1NC(=O)Nc1ccc(Cl)cc1	-	0	-	-	-	0
CC(=O)Oc1ccc2c(c1)C(=O)c1ccccc1CO2	0	4.8µM	?	0	0	0
COc1ccc(C(=O)COC(=O)c2ccccc2O)c(OC)c1	3.55µM	6.01µM	?	?	-	-
CCN(CC)S(=O)(=O)c1ccc(C(=O)Nc2ccc3c(c2)OCCO3)cc1	0	?	0	0	0	0
O=C(Nc1nc2cc3c(cc2s1)OCCO3)c1cccs1	0.112µM	0.213µM	0.411µM	?	0	-
COc1ccc(C(=O)NCC2OCCc3ccccc32)cc1 (centres undefined)	0	15µM	0	0	0	0
COc1ccccc1OCCCn1c(C2CC(=O)N(c3ccccc3Cl)C2)nc2ccccc21 (centres undefined)	-	17µM	-	-	-	0
CCC1CCCCN1Cc1cn2c(-c3ccc(Br)cc3)nnc2s1 (centres undefined)	-	0	-	-	-	-
NC(=O)c1cc2ccccc2o/c1=N\NC(=O)c1ccc(F)cc1	0	0	0	0	0	-
O=[N+]([O-])c1ccc(C2=Nc3cc(Cl)ccc3OC2)cc1	0	15µM	0	0	0	0
Fc1cccc2sc(Nc3nnc(-c4ccccc4)o3)nc12	3.2µM	3µM	?	2.5µM	?	3.2µM
SMILES	Rab9 promoter act	FLuc counter	ELG1 genotoxic	NPC1 promoter act	p53 reactivation	SMN2 splice up
COc1cc(/C=C2\SC(=S)N(NC(=O)c3ccccc3O)C2=O)ccc1O	0[1.84 µM]	17µM	0	0	0	-
Cc1ccc(S(=O)(=O)N2CCN(C(=O)CC(C)C)CC2)cc1	1.1µM	15µM	?	4µM	0	-
Cc1cc(/C=C2\SC(=S)NC2=O)c(C)n1-c1ccccc1	0.63µM	0.54µM	?	1µM	?	-
C/C(=N\OCc1nc2ccccc2c(=O)n1/N=C/c1cc([N+](=O)[O-])ccc1O)c1ccccc1	0	23.9µM	0	0	?	-
Cc1nc(SCc2ccccc2)nc2c1CCC2	?	16.9µM	?	?	?	11.2µM
COCc1nc2oc3ccc(C)cc3c(=O)c2cc1C(=O)OC	1.8µM	11µM	?	?	0	-
O=C(CCNS(=O)(=O)c1ccc2c(c1)CCN2C(=O)C1CC1)Nc1ccc(Cl)cc1	-	0	-	-	-	-
O=C1/C(=C\Nc2ccc(OC(F)(F)F)cc2)CCN1c1ncccn1	2.51µM	?	9.2µM	?	0	0
CCc1cc(=O)oc2cc(C)cc(OC(C)C(=O)NCCCn3ccnc3)c12 (centres undefined)	0	0	0	0	0	-
NC(N)=Nc1ccc(N=C(N)N)cc1	0	0	0	0	0	-
COc1ccc(S(=O)(=O)Nc2ccc(-c3ccc(N4CCCC4)nn3)cc2)cc1F	-	0	-	-	-	-
COCCn1c(C)cc(C(=O)COC(=O)CCN2C(=O)c3ccccc3C2=O)c1C	0	?	0	0	0	0
COc1ccc(C(=O)Nc2ccc3ccccc3n2)c(OC)c1OC	?	0.21µM	0.33µM	?	0	-
COc1ccc(N2CCN(CNC(=O)c3ccccc3)CC2)cc1	0	0	0	0	0	-

Screens as filed in PubChem BioAssay.
